According to PubChem BioAssay AID1347416 (National Center for Advancing Translational Sciences (NCATS), 2020):
Among all 4,100 compounds or so, about 1,600 (39%) were called active. About 25% were inconclusive and are not listed. The list shows a part of the results. Unmarked numbers belong to inactive results. Calls come from the whole dose curve; as a rule, active = well fitted inhibition curve with a large enough effect; inconclusive = small, poorly fitted or top-dose-only effect; inactive = no such curve, though single readings can be large or run the other way.

assay: qHTS Validation assay for Inhibitors of Plasmodium falciparum Dd2 growth in vitro; note: nearly all actives have a fitted effect of over 70% in size; details: P. falciparum Dd2 in RBCs, SYBR Green growth, 72 h; series mostly up to 28.7 µM; activity change, negative = inhibition: at the top concentration
Procedure, shortened: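 P. falciparum Dd2-infected red blood cells (2.5% hematocrit, 0.3% parasitemia) grown 72 h at 37 °C under 5% O2 with compounds in a titration, 29 uM to 0.5 nM final. Growth read as SYBR Green-1 fluorescence after ~16 h lysis; artesunate 300 nM as positive control.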
% is set by controls: 0 for no effect and ±100 for the full control effect; potency is the fitted concentration of half-maximal effect.

SMILES	activity change, negative = inhibition	Potency
CCOc1cc2[nH]c(=O)n(Cc3ccc(C(=O)N4CCN(c5cccc(Cl)c5)CC4)cc3)c(=O)c2cc1OCC	23.4%	–
N#Cc1cccc(S(=O)(=O)N2CC(C(=O)NC3CCCCC3)C3(CCOCC3)C2)c1 (stereo not given)	11.3%	–
CCOC(=O)c1c(C)oc2c1C(=O)c1ccccc1C2=O	–	0.422 µM (active)
CCCCC(O)(c1ccc(F)cc1)C(CN1CCOCC1)c1ccc(Cl)cc1 (stereo not given)	–	5.96 µM (active)
OCc1ccc(CN2CCCC(CCc3c(F)cccc3F)C2)o1 (stereo not given)	–	4.22 µM (active)
CCc1cccc(NC(=O)C(Cc2ccccc2)NS(=O)(=O)c2ccc3c(c2)oc(=O)n3C)c1 (stereo not given)	5.42%	–
COc1cccc(C2=C(C(C)=O)Sc3nnc(C4CCCCC4)n3N2C(C)=O)c1	–	4.73 µM (active)
C[C@H]1CN=C(N(C)C)N1CCC1CCCCC1	-7.45%	–
COc1cccc(NC(=O)CN(C)C(=O)c2oc3c(ccc4ccccc43)c2C)c1	–	0.75 µM (active)
CC(=O)C1=C(c2ccc(Br)cc2)N(C(C)=O)n2c(nnc2C2CCCCC2)S1	–	2.99 µM (active)
CC(C)n1nc(OC(C)(C)C(=O)NCCc2cccnc2)c2cc(CN3CCOCC3)ccc21	-3.54%	–
Cc1nc(-c2ccc(Cl)cc2)sc1CCNC(=O)c1ccco1	-10.7%	–
CN1CCC(NCCC(c2ccc(F)cc2)c2ccc(Cl)cc2)CC1 (stereo not given)	–	4.22 µM (active)
Cc1noc(C)c1-c1cc2c(cc(C)n2C)c(NCCN(C)C)n1	-28.9% [at 43.1 µM]	–
O=C(N/N=C/c1ccccn1)c1ccccc1	-1.81%	–
COc1ccc(N=C2NC(=O)/C(=C\c3ccco3)S2)cc1	18.9%	–
Oc1ccccc1CN1CCCC(N2CCN(c3cccc(C(F)(F)F)c3)CC2)C1 (stereo not given)	–	1.33 µM (active)
COc1cccc(CNc2ccc3c(c2)nc(C)n3C)c1OC	33.3%	–
Cc1ccc(-n2nc3n(c2=O)CCN(C(=O)c2cccc(Cl)c2)C3)cc1	67.3%	–
CCSc1nnc(SCC(=O)c2c(N)n(C)c(=O)n(C)c2=O)s1	-13.4%	–
O=C(c1ccc(OC2CCN(Cc3c[nH]c4ccccc34)CC2)cc1)N1CCCCC1	–	15 µM (active)
CC(C)c1ccccc1NC(=O)C(Cc1c[nH]c2ccccc12)NC(=O)OC(C)(C)C (stereo not given)	-18.5%	–
CCn1cc(CN2CC(Oc3ccc(-c4noc(-c5ccncc5)n4)cc3)C2)cn1	–	13.3 µM (active)

SMILES	activity change, negative = inhibition	Potency
CCc1noc(-c2cccn3c(CNC(=O)c4ccc(Cl)cc4)nnc23)n1	16.2%	–
Cc1ccccc1C(=O)N1CCC2(CC1)NC(=O)N(c1ccc(F)cc1)N2	-26.7%	–
CCc1noc(-c2ccn3c(CNC(=O)Cc4ccccc4OC)nnc3c2)n1	8.77%	–
Cn1c(=O)c2nc(SCC(=O)Nc3ccc(Cl)c(Cl)c3)n(C)c2n(C)c1=O	26.8%	–
Cn1nc(-c2nncn2Cc2ccccc2)c2c1CCN(C(=O)c1[nH]nc3c1COc1ccccc1-3)C2	-14.9%	–
Cc1cc(C)cc(NC(=O)NCc2c(-n3cccc3)sc3c2CCCC3)c1	36.2%	–
CCC(C)NC(=O)N1CC(Oc2ccc(-c3noc(C4CCOCC4)n3)cc2)C1 (stereo not given)	-7.58%	–
N=c1c2c(n(Cc3ccc(F)cc3)c3c1CCC3)CCC2	–	3.35 µM (active)
CCCc1noc(-c2ccn3c(CNC(=O)c4cccc(Cl)c4)nnc3c2)n1	-6.54%	–
COCCNC(=O)C[C@@H]1C[C@H]2O[C@H](CN)[C@@H](O)[C@H]2O1	18.5% [at 57.5 µM]	–
CN(C)c1ccc(CN2CCC3(C2)C(=NC2CCCC2)NC(=O)N3c2cccnc2)cc1 (stereo not given)	-33.1%	–
c1ccc2cc3c(NCCN4CCOCC4)ccnc3cc2c1	–	1.68 µM (active)
N#Cc1cc(C(=O)c2cc(Br)ccc2O)cn(C2CCCCC2)c1=O	–	0.668 µM (active)
Cc1ccc(C)c(N2CCN(CCCNC(=O)c3cnn(-c4ccc(F)cc4)c3C3CCN(C(=O)OC(C)(C)C)CC3)CC2)c1	–	2.66 µM (active)
O=C(c1ccc(-c2ncc3cnc(-c4cccc(F)c4)cn23)cc1)N1CCc2cccnc21	-17% [at 43.1 µM]	–
CCOC(=O)c1sc(NC(=O)C2c3ccccc3Oc3ccccc32)c(C(=O)OCC)c1C	–	2.66 µM (active)
CC(C)(C)OC(=O)N1CCC(c2c(C(=O)NCCN3CCC(Cc4ccccc4)CC3)cnn2-c2ccc(F)cc2)CC1	–	5.31 µM (active)
CC1(CNc2ccccc2)COc2ccc(C(=O)NCc3ccc(F)cc3)cc2N1 (stereo not given)	-5.85% [at 43.1 µM]	–
c1ccc(CCNc2nc(-c3ccccn3)cs2)cc1	–	7.5 µM (active)
Cc1ccc(-c2nnc(Nc3ccc(OCC(N)=O)cc3)c3ccccc23)cc1S(=O)(=O)NCC1CCCO1 (stereo not given)	–	4.73 µM (active)
O=C(C1CC1)N1CCC(c2nc(C3CCOCC3)no2)CC1	0%	–
COc1ccccc1CNC[C@H]1O[C@H](Cc2cc(CN(C)Cc3ccccc3)on2)CC[C@@H]1O	–	2.99 µM (active)
